Hits are enriched below; roughly 4.7% of the tested compounds scored in any of these assays.
tim10-1 inh = growth inhibitors of tim10-1 mutant yeast, primary screen, luminescence, uHTS | S. cerevisiae tim10-1 ts strain growth, BacTiter-Glo, 24 h | inhibition, % at 20 µM | 2.2% of 330,000 active | AID 463190, 2010;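 active = inhibition of at least 40%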;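 also: mutant grown at 25 °C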
PfHsp90 yeast 2 = growth inhibition of PfHsp90-expressing yeast, primary screen, antimalarial PfHsp90 inhibitor project, S. cerevisiae, BacTiter-Glo luminescence, single point, set 2. inhibition, % at 9.4 µM. BacTiter-Glo ATP, 48 h; yeast lacking PDR1 and PDR3 efflux regulators. 0.32% of 310,000 active;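 active = every replicate shows inhibition above about 80%, whatever the replicate mean, limit read from the data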
tim23-1 inh = growth inhibitors of tim23-1 mutant yeast, primary screen, luminescence, uHTS; AID 463212, 2010; inhibition, % at 20 µM; 1.3% of 330,000 active; S. cerevisiae tim23-1 growth, BacTiter-Glo luminescence, 24 h;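 active = growth inhibition of the mutant yeast at or above 50%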;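 also: temperature-sensitive mutant grown at 25 °C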
TIM10 inh = growth inhibitors of isogenic TIM10 control yeast, primary screen, counter-screen for tim10-1 yeast inhibitor project, luminescence, uHTS; 1.4% of 330,000 active; inhibition, % at 10 µM; S. cerevisiae TIM10 strain growth, BacTiter-Glo luminescence, 24 h;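 active = inhibition of 40% or more at the single tested concentration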;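 also: wild-type TIM10 isogenic control strain grown at permissive 25 °C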
SKKanGAS inh = S. pyogenes SKKanGAS growth inhibitors in kanamycin, primary screen, streptokinase expression inhibitor project, SKKanGAS strain, BacTiter-Glo luminescence; 6 h; inhibition, % at 7.5 µM; 1.3% of 300,000 active;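 active = mean replicate score, as percent of positive control median, at least 50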;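 also: strain carries kanamycin resistance gene driven by streptokinase promoter and grows in 40 µg/ml kanamycin; loss of luminescence reflects streptokinase promoter inhibition or plain growth inhibition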
Calb FLC = C. albicans growth inhibition with fluconazole, primary screen, CaCi-2 strain, Alamar Blue fluorescence; C. albicans CaCi-2 (fluconazole-resistant clinical isolate) + fluconazole, 48 h; growth inhibition, % (concentration not given with the values); 0.57% of 300,000 active; AID 1979, 2009;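 active = growth inhibition above about 58% in most replicates, limit read from the data, passing the limit was not always enough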;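 also: all wells also contain fluconazole at 8 µg/ml as a sub-toxic cotreatment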
tim10-1 conf = growth inhibitors of tim10-1 mutant yeast, confirmation, single concentration, luminescence, S. cerevisiae | 56% of 7,400 active | AID 463213, 2010 | shares compounds with tim10-1 inh | inhibition, % at 20 µM | S. cerevisiae tim10-1 ts strain growth, BacTiter-Glo, 24 h;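 active = inhibition of yeast growth at or above a set limit in either of two repeat tests at 20 µM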;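 also: tim10-1 mutant grown at permissive 25 °C to find synthetic lethal compounds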
Hits are given with their value; n = inactive; u = inconclusive; x = no result given.

SMILES | tim10-1 inh | PfHsp90 yeast 2 | tim23-1 inh | TIM10 inh | SKKanGAS inh | Calb FLC | tim10-1 conf
O=C(CSc1nncs1)N1c2ccccc2Sc2ccccc21 | n | n | n | n | n | u | x
CC(C)C[C@H](N)c1nnc(SCC(=O)Nc2ccc(Br)cc2)o1 | 43 | n | n | n | n | n | n
Cc1cc(/C=N\NC(=O)CC(=O)NC2CCCCC2)c(C)n1-c1ccc(Cl)c(Cl)c1 | 46 | n | n | n | n | n | n
Cc1cc(OC(=O)c2ccccc2F)c([N+](=O)[O-])c(=O)[nH]1 | n | n | n | n | n | n | x
Cc1cc(Nc2ccccc2Cl)nc(-c2ccccc2O)n1 | 53 | n | n | n | n | n | 41
COc1ccc(-c2nn(-c3ccccc3)cc2/C=C(\CC(=O)O)c2nc3ccccc3s2)cc1OC | 71 | n | n | n | n | n | 41
N/C(=N\OC(=O)c1cccs1)c1cccnc1 | n | n | n | n | n | n | x
COc1cc2c(cc1OC)CN(CCC(=O)c1ccc(Br)cc1)CC2 | 50 | x | n | n | n | n | 33
Cc1c(C(=O)N2CCc3ccccc3C2)oc2ccc(S(=O)(=O)N3CCCCCC3)cc12 | 43.3 | n | n | n | n | n | n
CCOc1cc2nc3c4ccccc4n(C)c3nc2cc1OCC | 47.4 | n | n | n | n | n | n
Cc1nc([N+](=O)[O-])c(C(=O)OCc2ccccc2)n1C | n | x | n | n | n | n | x
Cc1ccc(S(=O)(=O)NCCCNS(=O)(=O)c2ccccc2)cc1 | n | n | n | n | n | n | x
O=C(C=Cc1ccccn1)c1ccccc1 | x | n | x | x | x | x | x
COc1ccc2cc(C3CC(c4ccco4)=NN3S(=O)(=O)c3ccccc3)c(Cl)nc2c1 (stereo not given) | 47 | n | n | n | n | n | n
COc1ccc(-c2cnc(SCC(=O)Nc3cc(C)on3)n2Cc2ccco2)cc1 | 44 | n | n | n | n | n | n
CC(=O)NCCn1c(SCc2ccccc2C)nc2ccccc2c1=O | n | n | n | n | n | n | x
Cc1ccccc1NC(=O)Cc1nc(COC(=O)c2ccc(O)cc2O)cs1 | n | n | n | n | n | n | x
c1ccc(-c2cc3n(c2)CCc2ccccc2-3)cc1 | 42 | n | n | n | n | n | n
C=C[C@@](C)(O)CC[C@@H]1[C@@]2(C)CCCC(C)(C)[C@@H]2CC[C@@]1(C)O | 41.9 | n | n | n | n | n | n
COC(=O)c1ccc(N2C(=O)CC(N(C)CCc3ccc(OC)c(OC)c3)C2=O)cc1 (stereo not given) | 41 | n | n | n | n | n | 44
Cc1ccccc1-c1nc(CS(=O)CC(=O)NCCc2ccc(Cl)cc2)c(C)o1 (stereo not given) | 44 | n | n | n | n | n | n
N#Cc1c(-c2ccccc2)cc(C2CC2)nc1N | 41.8 | n | n | n | n | n | n
CC(C)(C)c1ccc(S(=O)(=O)N2CC(C(=O)O)Oc3ccc(Cl)cc32)cc1 (stereo not given) | n | n | n | n | n | n | x
COc1ccc(C(=O)c2oc3ccccc3c2NC(C)=O)cc1 | n | x | n | n | n | n | x
CCCc1ccc(-c2cc(NC(=O)CSc3nnc(N)s3)n(-c3ccccc3)n2)cc1 | 43.0 | n | n | n | n | u | n
SMILES | tim10-1 inh | PfHsp90 yeast 2 | tim23-1 inh | TIM10 inh | SKKanGAS inh | Calb FLC | tim10-1 conf
Cc1c(C(=O)N2CCOCC2)oc2ccc(S(=O)(=O)N3CCCC3)cc12 | n | n | n | n | n | n | x
CCOc1ccccc1NC(=O)/C=C/C(N)=O | 40.4 | n | n | n | n | n | 33.5
COc1cc(/C=C/c2ccc3cccc(O)c3n2)c(Br)cc1O | 46.6 | n | n | n | 94.4 | n | 46.0
COc1ccc(/C(N)=N/OC(=O)CC2CCCCC2)cc1OC | 51 | n | n | n | n | n | 61
COc1ccccc1C(=O)NC(=S)Nc1ccccc1N1CCCC1 | n | x | n | n | n | n | x
CC1CCC2(CC1)C(Nc1cccc(Cl)c1)=NC(=S)N2CC#N (stereo not given) | 43 | n | n | n | n | u | 39
O=C1C(NS(=O)(=O)c2ccc(Br)cc2)=C(N2CCCCC2)C(=O)c2ccccc21 | 49.8 | n | n | n | n | n | n
CC(=O)Oc1cccc(Nc2ncnc3ccccc23)c1 | n | n | n | n | n | n | x
CC(=O)N1N=C(c2cccc([N+](=O)[O-])c2)OC1c1cccc(Br)c1 (stereo not given) | 45 | n | n | n | n | n | n
C=CCn1c(SCC(=O)N(C)CC(=O)Nc2ccc(C)cc2)nnc1-c1ccncc1 | n | n | n | n | x | x | x
COc1ccccc1C(=O)NC(=O)Nc1c(C)cc(C)cc1C | 42.4 | n | n | n | n | n | 39.7
Cn1nc(Cc2cccc3ccccc23)c(C#N)c1N | n | n | n | n | n | n | x
OC1Cc2ccccc2C1Nc1cccc(C(F)(F)F)c1 (stereo not given) | x | n | x | x | x | x | x
O=C(Oc1ccc2c(c1)O/C(=C\c1ccncc1)C2=O)c1ccccc1 | 41.8 | n | n | n | n | n | n
COc1ccccc1NC(=O)c1cc(S(=O)(=O)NC2CCCC2)ccc1F | 48 | n | n | n | n | n | n
Cc1c(O)ccc2c(CN3CCN(Cc4ccccc4)CC3)cc(=O)oc12 | n | n | n | n | n | n | x
Cc1ccc(S(=O)(=O)NCc2ccccn2)cc1C | n | n | n | n | n | n | x
CCn1c(SCC(=O)Nc2ccc(F)cc2)nnc1-c1cnccn1 | n | n | n | n | n | n | x
COC(=O)CS(=O)(=O)c1nnc([C@H](Cc2ccccc2)NC(=O)OC(C)(C)C)o1 | 44 | n | n | n | n | n | 38
Cn1c(/C=N/Nc2nc3ccccc3[nH]2)nc2ccccc21 | 41 | n | n | n | n | n | n
COc1cccc(Nc2nnc(SCC3CCCCO3)s2)c1 (stereo not given) | n | n | n | n | n | n | x
CC(C)c1ccc(NC2CCCN(C(=O)c3n[nH]c4c3CCC4)C2)cc1 (stereo not given) | n | n | n | n | n | n | x
Cc1cc(C)nc(SCc2cc(=O)c(OC(=O)c3ccc(Br)o3)co2)n1 | n | n | n | n | n | n | x

Assay outcomes (PubChem BioAssay)
